# Screens deposited in PubChem by National Center for Advancing Translational Sciences (NCATS).
# FBPA Giardia inh: Giardia lamblia aldolase inhibition; A8B2U2; purified Giardia FBPA; Potency, µM (series often up to 59.6 µM), hits mostly inhibitors; 290,000 compounds, 0.71% hits; AID 2451; note: nearly all actives have a fitted effect of over 55% in size
# Target sequence (A8B2U2 whole entry, looked up): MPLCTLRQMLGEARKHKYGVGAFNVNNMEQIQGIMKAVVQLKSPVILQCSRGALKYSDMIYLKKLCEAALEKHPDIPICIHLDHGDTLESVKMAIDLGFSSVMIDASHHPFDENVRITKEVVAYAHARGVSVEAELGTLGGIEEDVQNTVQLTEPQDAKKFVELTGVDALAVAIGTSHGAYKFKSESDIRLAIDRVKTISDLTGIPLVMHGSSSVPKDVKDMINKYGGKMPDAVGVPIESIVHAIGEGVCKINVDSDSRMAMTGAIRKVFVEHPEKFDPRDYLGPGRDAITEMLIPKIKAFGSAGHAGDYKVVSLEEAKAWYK
#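 Giardia FBPA (40 nM reagent) was preincubated 10 min at RT with compound (up to 57.5 uM final), then substrate plus GAPDH/TPI/NAD/arsenate coupling system with diaphorase/resazurin was added; resorufin fluorescence (525/598 nm) was read after 20 min.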
# Shiga toxin inh: blocks Shiga toxin action in Vero cells | Vero cells, Shiga toxin protein synthesis inhibition reporter | inhibition, % at 38.7 µM | 290,000 compounds, 9.2% hits | AID 2315; in the data active = inhibition mostly above about 28%, no sharp cut-off; inactive = mostly below about 43%
# CHX counter: counter-screen for Shiga toxin inhibitors: cycloheximide protein synthesis inhibition; cell reporter, cycloheximide protein synthesis inhibition counterscreen; max response, %; 300,000 compounds, 12% hits; AID 2314; in the data active = max response mostly above about 13%, no sharp cut-off; inactive = mostly below about 14%; note: read at 38.3 µM for the half of the compounds with a filed dose
# Pf growth 48h: P. falciparum growth inhibition at 48 hours (one generation). P. falciparum luciferase growth in erythrocytes, 48 h. Potency, µM (doses to about 28.7 µM), actives largely listed as inhibitors. 310,000 compounds, 5.9% hits. AID 504832
#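 Erythrocytes infected with P. falciparum carrying an integrated firefly luciferase reporter (2% hematocrit, 0.1% parasitemia final) were exposed to compounds in RPMI 1640 with 0.5% Albumax at 37 C, 5% CO2. Growth inhibition was scored as reduced luminescence.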
# NS1 function inh: inhibitors of influenza NS1 protein function. Potency, µM (series often up to 46.1 µM). 270,000 compounds, 0.4% hits. AID 2326; calls by dose curve; note: actives are rising curves; nearly all actives have a fitted effect of over 50% in size
#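 Read-out: OD600 growth recovery of NS1-expressing budding yeast. Cells grown overnight at 30C in -URA glucose medium, washed, resuspended and diluted 1:100 in 2% galactose assay medium, pH 6.0. Same strain lacking NS1 served as positive control.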
# Pf growth 96h: inhibits malaria parasite growth, 96 h. P. falciparum luciferase reporter growth, 96 h. Potency, µM (titrated, usually from 28.7 µM), usual class: inhibitors. 320,000 compounds, 6.9% hits
#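 Infected RBCs, 2% Hct / 0.05% parasitemia final; luciferase-reporter P. falciparum; cpd 96 h, 37 C, 5% CO2; luciferase detection reagent; luminescence.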
# Hits are given with their value; - = inactive; ? = inconclusive; . = not tested or not shown; [ ] = another dose, or the depositor's remark. Most compounds without a hit are left out; they make up all but 21% or so of the library. Unless noted, calls come from the whole dose curve; as a rule, active = well fitted curve in the direction sought with a large enough effect; inconclusive = small, poorly fitted or top-dose-only effect, or another doubt; inactive = no such curve, though single readings can be large; an effect the other way counts as inactive or inconclusive.
SMILES,FBPA Giardia inh,Shiga toxin inh,CHX counter,Pf growth 48h,NS1 function inh,Pf growth 96h
O=C(c1ccccc1F)N1CCN(S(=O)(=O)c2ccc3c(c2)OCCO3)CC1,-,-,-,.,-,9.3µM
C/C(=N\NC(=O)c1ccc(F)cc1)c1cccc(NC(=O)c2ccco2)c1,-,-,-,-,-,?
Cc1ccc(C(C)(O)CS(=O)(=O)Cc2ccccc2Cl)cc1 (stereo not given),-,-,-,-,-,-
CC(=NCCc1c[nH]c2ccccc12)c1c(O)n(Cc2ccccc2)c(=O)[nH]c1=O,-,-,-,?,-,?
Cc1nn(-c2ccccc2)c2c1P(=O)(O)/C(=C1\N(C)c3ccccc3C1(C)C)C=N2,-,-,-,2.1µM,?,8.3µM
OC(CNC1CCCC1)COc1ccc(Cl)cc1 (stereo not given),-,-,-,15µM,-,-
Cc1cccc(CNc2nc(-c3cccnc3)nc3ccccc23)c1,-,.,.,.,.,.
CCCC(C(=O)NC(C)(C)C)N(CCN1CCOCC1)C(=O)CNS(=O)(=O)c1ccccc1 (stereo not given),-,-,-,-,-,-
COc1ccccc1CNc1nc(-c2ccoc2)nc2ccccc12,-,.,.,.,.,.
Cc1ccccc1NC(=O)c1ccccc1NC(=O)c1cccs1,-,-,-,-,-,-
O=C(NC1CCN(C(=O)Nc2cccc(F)c2)CC1)C1CCCCC1,-,-,-,-,-,12µM
CC(=O)c1cccc(Nc2ccc(-c3ccccc3F)nn2)c1,-,94,38,-,.,-
COc1ccc(S(=O)(=O)N2CCC(C(N)=O)CC2)cc1C(=O)N1CCCCCC1,-,-,-,-,-,-
Cc1ccc(CCNC(=O)c2cc(-c3ccncc3)nc3ccccc23)cc1,-,-,-,?,-,?
O=C(CC(Sc1ccccc1)c1cccs1)c1ccco1 (stereo not given),-,56.6,25.7,-,-,-
CC(=O)Nc1ccc(NS(=O)(=O)c2ccccc2)c2ccccc12,-,-,-,.,-,-
O=C(NC1CCCCC1)C1CC(=O)N(c2ccccc2)C1 (stereo not given),.,-,-,-,-,3.3µM
O=c1oc2ccccc2c2c1C1O[C@](c3ccsc3)(Cc3c1ccc1ccccc31)O2,-[12.9 µM],-,19,-[5.75 µM],-,?
C=CCNC(=S)N1CCN(c2cccc(C(F)(F)F)c2)CC1,-,-,45.9,-,-,?
COc1ccc(C2/C=C\CN(CC3CC3)C(Cc3ccccc3)C(=O)N2Cc2ccc(F)cc2)cc1 (stereo not given),-,-,-,.,.,.
CCOC(=O)c1[nH]c2ccccc2c1NC(=S)Nc1ccccc1,-,-,23,-,-,-
COc1ccc(-c2cc(C(F)(F)F)nc(-n3ccnc3)n2)cc1,-,-,-,-,.,?
COCCCC1CCN(C(=O)C2CCC(=O)N(CC3CCCCC3)C2)CC1 (stereo not given),.,-,-,-,-,1.5µM
CCCn1nnc(NC(=O)c2ccc(OC)cc2)n1,-,-,37,.,-,-
Cc1ccc(OC(=O)N2CCOCC2)cc1,-,48,30,-,-,-
SMILES,FBPA Giardia inh,Shiga toxin inh,CHX counter,Pf growth 48h,NS1 function inh,Pf growth 96h
COc1ccc(-c2noc(-c3ccccc3C(=O)NCC3CCCO3)n2)cc1 (stereo not given),-,-,19,-,-,-
CCOc1ccc(C(=O)Nc2nnn(CC)n2)cc1,-,75,36,-,-,.
COc1ccc(SN=C2C(C)=CC(=O)C=C2C)cc1,-,-,-,-,.,-
CCC(=O)c1ccc(OC(=O)N2CCOCC2)cc1,-,33,23,-,-,-
CCOc1ccc(NS(=O)(=O)c2coc(C(N)=O)c2)cc1,-,-,-,-,-,?
O=C(Nc1ccc(SC(F)F)cc1)C12CCC(CC1)C2,?,77,19,-,-,-
O=C(Nc1cccc(F)c1)N1CC=C(c2ccc(Cl)cc2)CC1,-,75,46,.,-,5.9µM
O=C(N/N=C/c1cccc(O)c1)c1ccc2c(c1)OCCO2,.,-,-,-,-,-
C/C(=N/NC(=O)c1ccc(-c2ccccc2)cc1)c1cccc(O)c1,.,-,-,-,-,5.9µM
O=c1c(-c2ccc(Cl)cc2)nc2cnc(N3CCNCC3)nc2n1CCc1ccccc1,-,.,.,.,.,.
C=CCNC(=O)COc1ccc(N(C)S(=O)(=O)c2ccc(NC(C)=O)cc2)cc1,-,-,-,-,-,-
Cc1cc(C)nc(N/N=C/C(Cl)=C/c2ccccc2)n1,-,49.7,29.8,.,-,3.7µM
O=C1C=C(N2CCCCCC2)C(=O)N1c1ccc(Cl)cc1,-,176,62,-,-,-
